Read-out in assay [1]: Tissue Factor, F3 (gene 2152)
Kind of assay: BSK_CASM3C_TissueFactor: BioMAP Diversity Plus: CASM3C Assay for Tissue Factor Biomarker Activity (AID 2283052).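 Also: cell surface tissue factor protein level read by ELISA.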 The following applies: primary human coronary artery smooth muscle cells; actives raise or lower the signal.

Read-out in assay [2]: Interferon-gamma inducible Protein 10 (IP10), CXCL10 (gene 3627)
Put plainly: BSK_hDFCGF_IP10: BioMAP Diversity Plus: hDFCGF Assay for Interferon-gamma inducible Protein 10 (IP10) Biomarker Activity (AID 2283053). The following applies: primary human foreskin fibroblasts; actives raise or lower the signal. The method, boiled down:
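Human foreskin fibroblast primary cells (hDFCGF system) were dosed with chemical and assayed at 24 h; IP-10 measured by ELISA. Activity fitted bidirectionally relative to DMSO negative control as baseline.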

Read-out in assay [3]: Urokinase-type plasminogen activator receptor (uPAR), PLAUR (gene 5329)
Put plainly: BSK_CASM3C_uPAR: BioMAP Diversity Plus: CASM3C Assay for Urokinase-type plasminogen activator receptor (uPAR) Biomarker Activity (AID 2283054).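 Also: cell-surface uPAR protein level quantified by ELISA.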 As to conditions: primary human coronary artery smooth muscle cells; actives raise or lower the signal.

Read-out in assay [4]: Vascular cell adhesion molecule 1 (VCAM1), VCAM1 (gene 7412)
Put plainly: BSK_CASM3C_VCAM1: BioMAP Diversity Plus: CASM3C Assay for Vascular cell adhesion molecule 1 (VCAM1) Biomarker Activity (AID 2283055).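 Also: VCAM-1 protein level quantified by ELISA on the cells.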 The following applies: primary human coronary artery smooth muscle cells; actives raise or lower the signal.

Read-out in assay [5]: Collagen III, COL3A1 (gene 1281)
Kind of assay: BSK_hDFCGF_CollagenIII: BioMAP Diversity Plus: hDFCGF Assay for Collagen III Biomarker Activity (AID 2283056). The following applies: primary human foreskin fibroblasts; actives raise or lower the signal. In short, it runs like this: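 hDFCGF primary human dermal fibroblasts; 24 h chemical exposure; collagen III by ELISA; bidirectional curve fit vs DMSO baseline (gain or loss of signal).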

Read-out in assay [6]: Epidermal growth factor receptor (EGFR), EGFR (gene 1956)
Kind of assay: BSK_hDFCGF_EGFR: BioMAP Diversity Plus: hDFCGF Assay for Epidermal growth factor receptor (EGFR) Biomarker Activity (AID 2283057). As to conditions: primary human foreskin fibroblasts; actives raise or lower the signal. The method, boiled down: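 Primary human foreskin fibroblasts were exposed to compound for 24 h, after which cell-surface EGFR was quantified by ELISA. Activity was fitted bidirectionally against the DMSO negative control as baseline.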

Read-out in assay [7]: Interleukin-8 (IL8), CXCL8 (gene 3576)
Put plainly: BSK_hDFCGF_IL8: BioMAP Diversity Plus: hDFCGF Assay for Interleukin-8 (IL8) Biomarker Activity (AID 2283058). The following applies: primary human foreskin fibroblasts; actives raise or lower the signal. The method, boiled down: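 ELISA read-out of IL-8 from primary human foreskin fibroblast cultures taken 24 h after dosing; values are bidirectional fits relative to DMSO vehicle.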

Assay [8] can be described thus: BSK_hDFCGF_Proliferation: Cell Proliferation Assessment in the BioMAP Diversity Plus: hDFCGF Assay (AID 2283059).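 Also: curves fitted for both rise and fall of signal versus DMSO baseline.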 The following applies: primary human foreskin fibroblasts. In short, it runs like this:
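Primary human foreskin fibroblasts, sub-confluent; […]; 10% TCA fix, 0.1% SRB stain, A560 total protein. Gain/loss fitted bidirectionally vs DMSO control.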

Read-out in assay [9]: Macrophage colony-stimulating factor (MCSF), CSF1 (gene 1435)
Kind of assay: BSK_hDFCGF_MCSF: BioMAP Diversity Plus: hDFCGF Assay for Macrophage colony-stimulating factor (MCSF) Biomarker Activity (AID 2283060). The following applies: primary human foreskin fibroblasts; actives raise or lower the signal. In short, it runs like this:
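ELISA read-out of M-CSF in human dermal foreskin fibroblast cultures, 24 h after chemical dosing; gain or loss of signal fitted bidirectionally relative to DMSO baseline.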

Assay [10] can be described thus: BSK_hDFCGF_SRB: Viability Assessment in the BioMAP Diversity Plus: hDFCGF Assay (AID 2283061).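 Also: cells exposed to compound for 24 h before the read.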 The following applies: primary human foreskin fibroblasts. In short, it runs like this:
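Primary human foreskin fibroblasts; 24 h post-dose; fixed 10% TCA, stained 0.1% SRB, A560 read; total protein as overt cytotoxicity measure; curves fit bidirectionally vs DMSO control.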

Read-out in assay [11]: Monokine induced gamma interferon (MIG), CXCL9 (gene 4283)
Kind of assay: BSK_hDFCGF_MIG: BioMAP Diversity Plus: hDFCGF Assay for Monokine induced gamma interferon (MIG) Biomarker Activity (AID 2283063). The following applies: primary human foreskin fibroblasts; actives raise or lower the signal. The method, boiled down: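 Fibroblasts (human foreskin, primary) dosed, 24 h, MIG by ELISA; fit bidirectional vs DMSO.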

Read-out in assay [12]: Matrix Metallopeptidase 1 (MMP1), MMP1 (gene 4312)
Kind of assay: BSK_hDFCGF_MMP1: BioMAP Diversity Plus: hDFCGF Assay for Matrix Metallopeptidase 1 (MMP1) Biomarker Activity (AID 2283064). As to conditions: primary human foreskin fibroblasts; actives raise or lower the signal. In short, it runs like this: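 Primary human foreskin fibroblasts exposed to chemicals for 24 h; MMP1 measured by ELISA. Cytotoxicity tracked by SRB staining in parallel cultures; bidirectional fit relative to DMSO.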

Read-out in assay [13]: Vascular cell adhesion molecule 1 (VCAM1), VCAM1 (gene 7412)
Put plainly: BSK_hDFCGF_VCAM1: BioMAP Diversity Plus: hDFCGF Assay for Vascular cell adhesion molecule 1 (VCAM1) Biomarker Activity (AID 2283065).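 As to AC50: VCAM-1 protein level quantified by ELISA after 24 h chemical exposure.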 The following applies: primary human foreskin fibroblasts; actives raise or lower the signal. In short, it runs like this:
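ELISA read-out of VCAM-1 on human skin fibroblasts, 24 h post-dose; gain or loss of signal fitted bidirectionally against DMSO baseline.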

Read-out in assay [14]: Plasminogen activator inhibitor-1 (PAI1), SERPINE1 (gene 5054)
Kind of assay: BSK_hDFCGF_PAI1: BioMAP Diversity Plus: hDFCGF Assay for Plasminogen activator inhibitor-1 (PAI1) Biomarker Activity (AID 2283066). The following applies: primary human foreskin fibroblasts; actives raise or lower the signal. The method, boiled down: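 Human foreskin fibroblasts in the hDFCGF system were dosed with compound for 24 h; PAI-1 was quantified by ELISA. Bidirectional curve fitting used DMSO as negative control and baseline.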

Read-out in assay [15]: Intercellular Adhesion Molecule 1 (ICAM1), ICAM1 (gene 3383)
Put plainly: BSK_KF3CT_ICAM1: BioMAP Diversity Plus: KF3CT Assay for Intercellular Adhesion Molecule 1 (ICAM1) Biomarker Activity (AID 2283067). As to conditions: primary human keratinocytes with fibroblasts; actives raise or lower the signal. The method, boiled down:
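ELISA readout of ICAM-1; KF3CT human skin co-culture (keratinocytes + foreskin fibroblasts), 24 h post-dose; gain/loss fit vs DMSO baseline.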

Read-out in assay [16]: Interferon-gamma inducible Protein 10 (IP10), CXCL10 (gene 3627)
Put plainly: BSK_KF3CT_IP10: BioMAP Diversity Plus: KF3CT Assay for Interferon-gamma inducible Protein 10 (IP10) Biomarker Activity (AID 2283068). As to conditions: primary human keratinocytes with fibroblasts; actives raise or lower the signal. The method, boiled down:
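In a primary skin co-culture of keratinocytes and fibroblasts, IP-10 is quantified by ELISA at 24 h after dosing. SRB staining of parallel wells monitors overt toxicity. Curves are fitted both directions against DMSO.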

Assay [17] in a line: BSK_KF3CT_SRB: Viability Assessment in the BioMAP Diversity Plus: KF3CT Assay (AID 2283069).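 Also: total protein by sulforhodamine B staining as a cytotoxicity measure; read 24 h after compound addition.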 The following applies: primary human keratinocytes with fibroblasts. In short, it runs like this: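 Human keratinocyte and foreskin fibroblast co-culture exposed to chemical for 24 h. Total protein measured in parallel cultures by 0.1% sulforhodamine B staining after 10% TCA fixation, read at 560 nm; bidirectional fit relative to DMSO.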

Read-out in assay [18]: Interleukin-1 alpha (IL1a), IL1A (gene 3552)
Put plainly: BSK_KF3CT_IL1a: BioMAP Diversity Plus: KF3CT Assay for Interleukin-1 alpha (IL1a) Biomarker Activity (AID 2283070). As to conditions: primary human keratinocytes with fibroblasts; actives raise or lower the signal. In short, it runs like this: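 Primary human keratinocyte plus foreskin fibroblast co-culture, dosed and measured at 24 h in 96-well plates. IL-1a level quantified by ELISA; bidirectional fit relative to DMSO.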

Read-out in assay [19]: TIMP metallopeptidase inhibitor 2 (TIMP2), TIMP2 (gene 7077)
Kind of assay: BSK_KF3CT_TIMP2: BioMAP Diversity Plus: KF3CT Assay for TIMP metallopeptidase inhibitor 2 (TIMP2) Biomarker Activity (AID 2283071). The following applies: primary human keratinocytes with fibroblasts; actives raise or lower the signal. The method, boiled down:
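Human primary keratinocyte/foreskin fibroblast co-culture dosed with chemical and sampled at 24 h. TIMP-2 levels quantified by ELISA; bidirectional fitting against DMSO negative control as baseline.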

These results are taken from PubChem BioAssay (EPA / NIEHS).

A word on the AC50: it is the concentration at which the activity in the assay is half-maximal.

Calls of active or inactive are those of the source. The calls were made as follows: active = hit-call score of the fitted dose curve at least 0.9, where 1 is the maximum; inactive = score below 0.9.

As for `O=C(O)c1ccccc1C(c1ccc(O)cc1)c1ccc(O)cc1`, the outcome in assay [1], in [2], in assay [3], in [4], in [5] and in assay [6] was inactive. Further, the result in assay [7], in assay [8], in [9], in [10], in assay [11] and in assay [12] was inactive. For the same compound, the result in [13], in assay [14], in [15], in assay [16], in [17] and in assay [18] was inactive. The result in assay [19] was inactive.

For `CCCCC(CC)COC(=O)CCCCC(=O)OCC(CC)CCCC` (stereo not given), the result in assay [1], in assay [2], in [3], in assay [4], in [5] and in assay [6] was inactive. The outcome in assay [7], in assay [8], in assay [9], in [10], in [11] and in assay [12] was inactive. Moreover, the result in assay [13], in [14], in assay [15], in assay [16], in assay [17] and in [18] was inactive. In assay [19], the result was inactive.

On to `OC1CCCCC1`, for which the outcome in [1], in assay [2], in assay [3], in assay [4], in assay [5] and in assay [6] was inactive. Also, the outcome in assay [7], in [8], in [9], in [10], in assay [11] and in assay [13] was inactive. For the same compound, the result in assay [14], in [15], in [16], in [17], in [18] and in assay [19] was inactive.

As for `COC(=O)CCCCC(=O)OC`, the outcome in assay [1], in assay [2], in assay [3], in assay [4], in [5] and in assay [6] was inactive. For the same compound, the outcome in assay [7], in assay [8], in [9], in assay [10], in [11] and in [13] was inactive. For the same compound, the outcome in [14], in [15], in assay [16], in assay [17], in assay [18] and in [19] was inactive.

Consider `CN1CCN(c2ccccc2/C=C2\SCCN(c3ccc(Cl)c(Cl)c3)C2=O)CC1`, for which the result in assay [1], in assay [3], in [4] and in [6] was inactive. Further, the concentration at half-maximal activity (AC50) in assay [2] was 30.7 µM (active); in assay [5], 13.7 µM (active); in assay [7], 32.3 µM (active); in assay [8], 5.54 µM (active); in assay [9] it was 23.5 µM (active); in assay [10], 28.3 µM (active). Besides, the AC50 in [11] is 39 µM (active); in assay [12], 38 µM (active); in assay [13], 31.8 µM (active); in assay [14] it was 9.63 µM (active); in assay [15], 31.8 µM (active); in assay [16], 28.5 µM (active). In addition, the figures for the AC50 in [17], in assay [18] and in assay [19] were 30.8 µM (active), 30.6 µM (active) and 28.1 µM (active), respectively.

With `OC1CCC(C2CCCCC2)CC1` (stereo not given), the outcome in assay [1], in assay [2], in [3], in [4], in assay [5] and in assay [6] was inactive. Moreover, the result in assay [7], in assay [8], in [9], in [10], in assay [11] and in assay [13] was inactive. For the same compound, the result in [14], in assay [15], in assay [16], in [17], in assay [18] and in assay [19] was inactive.

As to `Nc1cccc2c(N)cccc12`, the result in assay [1], in assay [3], in assay [4], in assay [5], in [6] and in assay [7] was inactive. Besides, the result in assay [10], in assay [12], in [14], in [15], in assay [16] and in [17] was inactive. The outcome in [18] and in assay [19] was inactive. For the same compound, the AC50 in assay [2] is 29.1 µM (active); in assay [8] it was 5.91 µM (active); in assay [9], 12.9 µM (active); in assay [11], 16.3 µM (active); in [13], 6.83 µM (active).
